Test systems include DU-145 prostate; K-562 leukemia; MALME-3M melanoma; MDA-MB-231 breast; RXF 393 renal; SF-268 CNS; SF-295 CNS; SF-539 CNS; UACC-257 melanoma; M14 melanoma; HCT-15 colon; HT29 colon; SNB-75 CNS; SNB-19 CNS; U251 CNS; PC-3 prostate; SK-MEL-5 melanoma; UACC-62 melanoma; LOX IMVI melanoma; SK-MEL-28 melanoma.
Common to all, as to assay: NCI-60 one-dose screen, 48 h (100 = growth as untreated, 0 = no growth, -100 = all killed)
Conditions in all cases: 10 µM unless noted

About 83,000 compounds went through this panel and 20% of them were active in at least one assay; those are over-represented in the sample as a whole.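 Single-concentration screen, 48 h exposure, 96-well plates. Endpoint: percent growth. Below 10 = active.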 Unmarked numbers belong to inactive results. Calls of active or inactive are those of the source.

With `Cc1ccc(Cn2cc(COc3ccc4c5ccnc(C)c5n(CCCc5ccccc5)c4c3)nn2)cc1`, the growth with DU-145 prostate is 103%; in the assay with K-562 leukemia, 62.3%; in the assay on MALME-3M melanoma it was 87.9%; with MDA-MB-231 breast it was 75.8%; in the assay on RXF 393 renal, 114%; in the assay on SF-268 CNS, 95.9%. Moreover, the growth in the assay on SF-295 CNS was 87.7%; with SF-539 CNS, 89.9%; in the assay on UACC-257 melanoma, 109%; in the assay on M14 melanoma it was 86.2%; in the assay with HCT-15 colon, 86.2%; in the assay with HT29 colon, 71.8%. For the same molecule, the growth is 97.6% in the assay with SNB-75 CNS; 99.4% with SNB-19 CNS; 110% in the assay on U251 CNS; 81.4% with PC-3 prostate; 80.4% in the assay on SK-MEL-5 melanoma; 95% with UACC-62 melanoma. For the same molecule, the growth in the assay with LOX IMVI melanoma is 91.1%; with SK-MEL-28 melanoma it was 104%.

On to `Cc1ccc(-c2nc3c(N=Nc4ccc(S(N)(=O)=O)cc4)c(N)nn3c(N)c2C#N)cc1`, for which the growth in the assay with DU-145 prostate was 34.6%; in the assay on K-562 leukemia it was 20.3%; in the assay on MALME-3M melanoma, 48.5%; with MDA-MB-231 breast it was 40.1%; in the assay on RXF 393 renal, 27.9%; in the assay with SF-268 CNS, 34.5%. Further, the growth with SF-295 CNS is 49.2%; with SF-539 CNS it was 30.7%; in the assay on UACC-257 melanoma, 72.3%; with M14 melanoma it was 46.4%; in the assay on HCT-15 colon it was 82.5%; in the assay with HT29 colon, 35.8%. The growth is 49% in the assay on SNB-75 CNS; 58% in the assay with SNB-19 CNS; 31.8% in the assay with U251 CNS; 32.4% with PC-3 prostate; -52.2% (active) in the assay with SK-MEL-5 melanoma; 52.9% with UACC-62 melanoma. Moreover, the growth was 22.5% in the assay with LOX IMVI melanoma and 52.8% in the assay with SK-MEL-28 melanoma.

For `CCN(CC)CCNc1ccc([N+](=O)[O-])c2sc3cc(Cl)ccc3c(=O)c12`, the growth in the assay on DU-145 prostate was 50.2%; in the assay on K-562 leukemia, 1.93% (active); in the assay on MALME-3M melanoma, -9.6% (active); in the assay on MDA-MB-231 breast it was 22.6%; in the assay on RXF 393 renal it was -39.3% (active); in the assay with SF-268 CNS, 52.4%. The growth with SF-295 CNS is 43.9%; in the assay on SF-539 CNS it was 34.5%; in the assay with UACC-257 melanoma, 71.5%; in the assay with M14 melanoma, 79.4%; in the assay on HCT-15 colon, 48.5%; in the assay with HT29 colon, 34.7%. For the same molecule, the growth in the assay on SNB-75 CNS was 1.48% (active); in the assay with SNB-19 CNS it was 42.2%; in the assay on U251 CNS, 40.4%; in the assay with PC-3 prostate it was 48.5%; in the assay with SK-MEL-5 melanoma it was 61.7%; in the assay on UACC-62 melanoma, 30.9%. Further, the values for the growth with LOX IMVI melanoma and in the assay with SK-MEL-28 melanoma were 19.1% and -47.5% (active), respectively.

With `C#C[C@H](O)/C=C/CCCCCCC#C[C@H](O)CC[C@@H](O)C#CCCCCCC/C=C/[C@@H](O)C#C`, the growth is 95.7% in the assay with DU-145 prostate; 11.7% in the assay on K-562 leukemia; -32.9% (active) with MALME-3M melanoma; 63.1% in the assay with MDA-MB-231 breast; 104% with RXF 393 renal; 85.1% in the assay with SF-268 CNS. For the same molecule, the growth is 87.4% with SF-295 CNS; 75.9% with SF-539 CNS; 101% in the assay on UACC-257 melanoma; 93.1% in the assay with M14 melanoma; 80.4% in the assay with HCT-15 colon; 80.6% in the assay with HT29 colon. Besides, the growth is 85.1% with SNB-75 CNS; 101% in the assay on SNB-19 CNS; 89.3% with U251 CNS; 80.7% in the assay with PC-3 prostate; 91.9% in the assay on SK-MEL-5 melanoma; 80% in the assay with UACC-62 melanoma. The growth in the assay with LOX IMVI melanoma is -71.2% (active); in the assay with SK-MEL-28 melanoma it was 101%.

As for `COc1cc(NC(=O)C#Cc2ccccc2)c(OC)cc1Cl`, the growth was 83.6% with DU-145 prostate; 20.6% in the assay on K-562 leukemia; 61.4% in the assay with MALME-3M melanoma; 26.6% with MDA-MB-231 breast; 83.5% with RXF 393 renal; 39.8% with SF-268 CNS. Further, the growth was 75.1% with SF-295 CNS; 66.6% in the assay on SF-539 CNS; 89.2% in the assay with UACC-257 melanoma; 49.8% in the assay with M14 melanoma; 20.6% with HCT-15 colon; 29.3% with HT29 colon. In addition, the growth in the assay with SNB-75 CNS is 65.8%; with SNB-19 CNS it was 40.7%; in the assay with U251 CNS it was 39.5%; in the assay with PC-3 prostate, 38.1%; with SK-MEL-5 melanoma, 30.1%; in the assay with UACC-62 melanoma, 36.8%. In addition, the growth was 17.2% with LOX IMVI melanoma and 84.2% in the assay with SK-MEL-28 melanoma.

For the molecule `O=C(O)c1cccc2oc(-c3ccccc3O)nc12`, the growth with DU-145 prostate is 63.6%; with K-562 leukemia, 60.9%; in the assay on MALME-3M melanoma, 70.9%; in the assay on MDA-MB-231 breast it was 51.9%; with RXF 393 renal it was 61%; in the assay with SF-268 CNS it was 45%. The growth in the assay on SF-295 CNS was 31.7%; with SF-539 CNS, 50%; in the assay on UACC-257 melanoma, 80.2%; with M14 melanoma, 54.8%; in the assay with HCT-15 colon, 34.1%; in the assay on HT29 colon it was 36.1%. In addition, the growth in the assay with SNB-75 CNS is 74.7%; in the assay on SNB-19 CNS, 67.8%; with U251 CNS, 45.6%; in the assay with PC-3 prostate, 47.8%; in the assay with SK-MEL-5 melanoma, 58.1%; in the assay with UACC-62 melanoma, 65%. The growth in the assay with LOX IMVI melanoma is 4.75% (active); in the assay on SK-MEL-28 melanoma, 77.9%.

For `CCCCCCCCCCCC(=O)OCCNC(=O)C[n+]1ccccc1`, the growth in the assay on DU-145 prostate is 131%; in the assay with K-562 leukemia it was 117%; with MALME-3M melanoma, 96.3%; in the assay on MDA-MB-231 breast, 99.6%; with RXF 393 renal, 110%; in the assay with SF-268 CNS it was 104%. Moreover, the growth with SF-295 CNS was 78.7%; in the assay with SF-539 CNS, 105%; with UACC-257 melanoma, 106%; in the assay with M14 melanoma it was 102%; in the assay with HCT-15 colon, 110%; in the assay on HT29 colon, 93.7%. Besides, the growth was 96.5% with SNB-75 CNS; 102% with SNB-19 CNS; 101% in the assay with U251 CNS; 92.5% in the assay with PC-3 prostate; 100% in the assay with SK-MEL-5 melanoma; 104% in the assay on UACC-62 melanoma. In addition, the growth in the assay on LOX IMVI melanoma is 106%; in the assay with SK-MEL-28 melanoma it was 109%.

As to `N#CC(C#N)=C(C#N)c1c[nH]c2ccccc12`, the growth in the assay with DU-145 prostate is 88%; with K-562 leukemia, 91.3%; in the assay with MALME-3M melanoma, 86.1%; with MDA-MB-231 breast, 84.8%; in the assay with RXF 393 renal, 88.2%; in the assay on SF-268 CNS it was 90.7%. The growth in the assay with SF-295 CNS was 103%; in the assay with SF-539 CNS, 80.4%; in the assay on UACC-257 melanoma it was 85.2%; with M14 melanoma it was 79.7%; in the assay on HCT-15 colon, 73.3%; with HT29 colon, 80.4%. The growth is 79.6% in the assay on SNB-75 CNS; 92.9% in the assay with SNB-19 CNS; 86.3% in the assay on U251 CNS; 73.1% with PC-3 prostate; 92.8% in the assay with SK-MEL-5 melanoma; 82.9% in the assay on UACC-62 melanoma. For the same molecule, the values for the growth with LOX IMVI melanoma and in the assay with SK-MEL-28 melanoma were 82.3% and 108%, respectively.

(Values after PubChem BioAssay (NCI).)
